Drawing on the supplement of paper PMC10646978, this text covers NF-kB reporter, IRF reporter and viability score for 15 compounds.

Molecules are shown by their SMILES. ± gives the standard deviation.

Settings in all cases: modulator concentration 10 µM
Test [1] concerns RAW-Dual (murine macrophage reporter line). The test is described as follows: NF-kB reporter (SEAP) activity fold change vs agonist alone; higher = enhanced NF-kB activity. The procedure, abridged:
(§1)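 Overnight stimulation with a PRR agonist followed pre-incubation for 1 hour at 37 °C with compound at 10 μM final. This was done in RAW-Dual murine macrophage reporter cells seeded at 50 000 per well in 384-well plates. NF-κB (SEAP, QUANTI-Blue absorbance at 620 nm) and IRF (Lucia luciferase, QUANTI-Luc luminescence) were read from the supernatant. Each reporter's fold change relative to the mean agonist-only control on the same plate was averaged over replicate plates.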

For test [2] the test system is unchanged. The test is described as follows: IRF reporter (Lucia luciferase) activity fold change vs agonist alone; higher = enhanced IRF activity. The procedure, abridged:
as §1

Test [3] has the same test system. The test can be described thus: viability score (confluency relative to resting cells, overnight) (fraction); higher = more viable, active = viable (0.7 or more). The procedure, abridged: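 A compound met the cutoff when both of two confluency masks exceeded 70% of resting cells. Those masks were made with IncuCyte software from IncuCyte images of RAW-Dual macrophages treated overnight at 10 μM final. This is the basis of the viability score, which is confluency relative to resting cells.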

The mark [4] stands for this setting: agonist: CpG ODN 1826 0.5 ug/mL.

Take `O=C(NC(=S)Nc1cccc([N+](=O)[O-])c1)c1cccc(I)c1`: the results for the NF-kB reporter in test [1] (setting [4]), in test [1] (agonist: LPS 0.1 ug/mL) and in test [1] (agonist: MPLA […]) were 0.944 ± 0.1, 1.08 ± 0.072 and 0.985 ± 0.044, respectively. In addition, the IRF reporter came to 0.794 ± 0.1 in test [2] (agonist: 3'3'-cGAMP 10 ug/mL), 1.09 ± 0.14 in test [2] (agonist: LPS 0.1 ug/mL) and 1.02 ± 0.17 in test [2] (agonist: MPLA […]). In test [3], the viability score is 1 (active).

As to `CCCC(=O)Nc1ccc(N2CCOCC2)c(Cl)c1`, the results for the NF-kB reporter in test [1] (setting [4]), in test [1] (agonist: LPS 0.1 ug/mL) and in test [1] (agonist: MPLA […]) were 1.09 ± 0.21, 1.04 ± 0.098 and 0.964 ± 0.098, respectively. In addition, the IRF reporter turned out to be 0.875 ± 0.026 in test [2] (agonist: 3'3'-cGAMP 10 ug/mL), 1.28 ± 0.22 in test [2] (agonist: LPS 0.1 ug/mL) and 1.21 ± 0.12 in test [2] (agonist: MPLA […]). Besides, the viability score in test [3] was 1 (active).

On to `Nc1cccc(O)c1`, for which the NF-kB reporter in test [1] (setting [4]) is 0.98 ± 0.099; in test [1] (agonist: LPS 0.1 ug/mL), 1.08 ± 0.069; in test [1] (agonist: MPLA […]) it was 1.03 ± 0.023. Besides, the IRF reporter in test [2] (agonist: 3'3'-cGAMP 10 ug/mL) is 0.983 ± 0.09; in test [2] (agonist: LPS 0.1 ug/mL), 0.946 ± 0.092; in test [2] (agonist: MPLA […]) it was 0.938 ± 0.11. The viability score in test [3] is 0.997 (active).

As to `O=C(NN=Cc1c(O)ccc2ccccc12)c1ccncc1`, the NF-kB reporter is 2.37 ± 0.19 in test [1] (setting [4]), 1.3 ± 0.086 in test [1] (agonist: LPS 0.1 ug/mL) and 1.48 ± 0.052 in test [1] (agonist: MPLA […]). Besides, the IRF reporter in test [2] (agonist: 3'3'-cGAMP 10 ug/mL) came to 0.75 ± 0.11; in test [2] (agonist: LPS 0.1 ug/mL), 1.26 ± 0.1; in test [2] (agonist: MPLA […]) it was 1.21 ± 0.2. In test [3], the viability score is 0.965 (active).

As to `Cc1ccc(NC(=O)c2ccc(CN3CCN(C)CC3)cc2)cc1Nc1nc(-c2cccnc2)cs1`, the NF-kB reporter in test [1] (setting [4]) came out at 0.228 ± 0.018; in test [1] (agonist: LPS 0.1 ug/mL), 1.18 ± 0.067; in test [1] (agonist: MPLA […]), 1.74 ± 0.17. For the same compound, the IRF reporter stood at 0.414 ± 0.051 in test [2] (agonist: 3'3'-cGAMP 10 ug/mL), 0.703 ± 0.051 in test [2] (agonist: LPS 0.1 ug/mL) and 0.691 ± 0.058 in test [2] (agonist: MPLA […]). The viability score in test [3] is 0.981 (active).

Turning to `CC1CC2(NC(=O)NC2=O)C(C)CN1C` (stereo not given), the values for the NF-kB reporter in test [1] (setting [4]), in test [1] (agonist: LPS 0.1 ug/mL) and in test [1] (agonist: MPLA […]) were 0.933 ± 0.061, 1.01 ± 0.088 and 0.87 ± 0.053, respectively. Besides, the IRF reporter is 0.99 ± 0.034 in test [2] (agonist: 3'3'-cGAMP 10 ug/mL), 1.34 ± 0.2 in test [2] (agonist: LPS 0.1 ug/mL) and 1.21 ± 0.15 in test [2] (agonist: MPLA […]). Besides, the viability score in test [3] is 1 (active).

In the case of `COC(CNC(=O)C(C)(C)Oc1ccc(Cl)cc1)c1cccc(F)c1` (stereo not given), the NF-kB reporter in test [1] (setting [4]) worked out at 1.27 ± 0.39; in test [1] (agonist: LPS 0.1 ug/mL), 1.07 ± 0.055; in test [1] (agonist: MPLA […]), 1.14 ± 0.081. For the same compound, the IRF reporter was 0.96 ± 0.035 in test [2] (agonist: 3'3'-cGAMP 10 ug/mL), 0.959 ± 0.16 in test [2] (agonist: LPS 0.1 ug/mL) and 1.04 ± 0.18 in test [2] (agonist: MPLA […]). In test [3], the viability score was 0.973 (active).

With `CCCCCCOc1ccc(N2C(=O)CC(SC(=Nc3ccccc3)Nc3ccccc3)C2=O)cc1` (stereo not given), the figures for the NF-kB reporter in test [1] (setting [4]), in test [1] (agonist: LPS 0.1 ug/mL) and in test [1] (agonist: MPLA […]) were 0.968 ± 0.08, 1.07 ± 0.073 and 0.856 ± 0.05, respectively. Moreover, the IRF reporter in test [2] (agonist: 3'3'-cGAMP 10 ug/mL) worked out at 0.937 ± 0.036; in test [2] (agonist: LPS 0.1 ug/mL), 1.45 ± 0.092; in test [2] (agonist: MPLA […]) it was 1.23 ± 0.25. Besides, the viability score in test [3] was 0.996 (active).

On to `O=C(O)CCCCCN1C(=O)c2cccc3cccc(c23)C1=O`, for which the NF-kB reporter in test [1] (setting [4]) came out at 0.97 ± 0.055; in test [1] (agonist: LPS 0.1 ug/mL) it was 1.05 ± 0.094; in test [1] (agonist: MPLA […]), 0.948 ± 0.06. Also, the IRF reporter in test [2] (agonist: 3'3'-cGAMP 10 ug/mL) came out at 0.989 ± 0.05; in test [2] (agonist: LPS 0.1 ug/mL) it was 1.35 ± 0.092; in test [2] (agonist: MPLA […]) it was 1.11 ± 0.1. Further, the viability score in test [3] is 1.01 (active).

For the compound `Cc1ccc(CSCCNC(=O)CN(c2cccc(C)c2)S(C)(=O)=O)cc1`, the results for the NF-kB reporter in test [1] (setting [4]), in test [1] (agonist: LPS 0.1 ug/mL) and in test [1] (agonist: MPLA […]) were 0.951 ± 0.09, 1.01 ± 0.056 and 0.99 ± 0.061, respectively. Moreover, the IRF reporter was 0.998 ± 0.025 in test [2] (agonist: 3'3'-cGAMP 10 ug/mL), 1.44 ± 0.2 in test [2] (agonist: LPS 0.1 ug/mL) and 1.15 ± 0.2 in test [2] (agonist: MPLA […]). Also, the viability score in test [3] was 1 (active).

On to `Cc1cc(-c2ccccc2)nnc1NCCN1CCOCC1.Cl.Cl`, for which the NF-kB reporter in test [1] (setting [4]) stood at 1.19 ± 0.28; in test [1] (agonist: LPS 0.1 ug/mL), 1.04 ± 0.1; in test [1] (agonist: MPLA […]), 1 ± 0.073. Besides, the IRF reporter in test [2] (agonist: 3'3'-cGAMP 10 ug/mL) was determined as 0.966 ± 0.049; in test [2] (agonist: LPS 0.1 ug/mL) it was 1.28 ± 0.14; in test [2] (agonist: MPLA […]) it was 1.27 ± 0.12. In addition, in test [3], the viability score is 0.989 (active).

Regarding `COc1ccc(C=NNc2nc(-c3ccccc3)cc(-c3ccc(Br)cc3)n2)c(OC)c1`, the NF-kB reporter in test [1] (setting [4]) is 0.918 ± 0.091; in test [1] (agonist: LPS 0.1 ug/mL), 0.94 ± 0.1; in test [1] (agonist: MPLA […]), 1.03 ± 0.12. Also, the results for the IRF reporter in test [2] (agonist: 3'3'-cGAMP 10 ug/mL), in test [2] (agonist: LPS 0.1 ug/mL) and in test [2] (agonist: MPLA […]) were 0.96 ± 0.03, 1.08 ± 0.12 and 1.08 ± 0.17, respectively. Moreover, in test [3], the viability score was 1.03 (active).

Consider `Cc1cc(OC2CN(C(=O)Cc3noc4ccccc34)C2)cc(=O)n1C1CC1`, for which the NF-kB reporter in test [1] (setting [4]) is 1.18 ± 0.072; in test [1] (agonist: LPS 0.1 ug/mL), 1.08 ± 0.088; in test [1] (agonist: MPLA […]), 0.996 ± 0.043. For the same compound, the IRF reporter in test [2] (agonist: 3'3'-cGAMP 10 ug/mL) stood at 0.919 ± 0.072; in test [2] (agonist: LPS 0.1 ug/mL), 1 ± 0.061; in test [2] (agonist: MPLA […]), 0.957 ± 0.14. Besides, the viability score in test [3] is 0.999 (active).

Take `CN(C)CCOC(c1ccc(Cl)cc1)c1ccccn1.O=C(O)/C=C\C(=O)O` (stereo not given): the NF-kB reporter in test [1] (setting [4]) came to 0.87 ± 0.12; in test [1] (agonist: LPS 0.1 ug/mL), 1.14 ± 0.19; in test [1] (agonist: MPLA […]) it was 0.954 ± 0.073. Moreover, the IRF reporter in test [2] (agonist: 3'3'-cGAMP 10 ug/mL) was found to be 0.752 ± 0.03; in test [2] (agonist: LPS 0.1 ug/mL), 1.36 ± 0.27; in test [2] (agonist: MPLA […]) it was 1.15 ± 0.12. Besides, the viability score in test [3] is 1 (active).

With `O=C(NN=Cc1sc2ccccc2c1Cl)c1ccncc1`, the values for the NF-kB reporter in test [1] (setting [4]), in test [1] (agonist: LPS 0.1 ug/mL) and in test [1] (agonist: MPLA […]) were 0.918 ± 0.08, 1.02 ± 0.091 and 0.931 ± 0.058, respectively. Moreover, the values for the IRF reporter in test [2] (agonist: 3'3'-cGAMP 10 ug/mL), in test [2] (agonist: LPS 0.1 ug/mL) and in test [2] (agonist: MPLA […]) were 0.808 ± 0.028, 1.5 ± 0.14 and 1.14 ± 0.11, respectively. In addition, the viability score in test [3] was 1.01 (active).
